DRD3 agonist – D3 dopamine receptor (human) agonism; AID 652048; P35462; D3R DiscoveRx beta-arrestin cells, luminescence, 90 min; 0.58% of 410,000 active; max activation, %; in the data active = max activation above about 30%; note: 0% is about no effect
Target sequence (P35462 whole entry, looked up): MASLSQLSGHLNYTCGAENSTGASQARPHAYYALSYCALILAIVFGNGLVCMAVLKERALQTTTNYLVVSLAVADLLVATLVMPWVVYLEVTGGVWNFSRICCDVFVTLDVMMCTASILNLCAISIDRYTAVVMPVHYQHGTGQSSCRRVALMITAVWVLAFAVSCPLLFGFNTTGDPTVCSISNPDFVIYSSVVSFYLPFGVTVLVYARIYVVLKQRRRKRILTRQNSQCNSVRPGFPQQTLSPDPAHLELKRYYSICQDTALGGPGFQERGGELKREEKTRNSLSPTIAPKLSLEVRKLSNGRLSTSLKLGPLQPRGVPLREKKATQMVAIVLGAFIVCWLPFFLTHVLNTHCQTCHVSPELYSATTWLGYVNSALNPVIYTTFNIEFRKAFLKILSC
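Cells at 1500/well, incubated overnight, then treated with pinned compounds (dopamine as control) for 90 min at 37 degrees C. DiscoveRx reagent added for 30 - 60 minutes at room temperature; luminescence read.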
D1 agonist – agonists of human D1 dopamine receptor. P21728. HEK293 T-REx D1 cells, calcium flux, agonist mode. activation, % at 2 µM. 1% of 360,000 active. AID 504660; in the data active = activation above about 30%; note: 0% is about no effect
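Agonism was scored from calcium flux recorded over 180 s (1 read/s) after pintool compound addition, following a 10-cycle baseline. Cells were inducible force-coupled HEK293 TREx D1, plated overnight at 30 C and loaded with no-wash calcium dye.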
DRD3 antagonist – D3 dopamine receptor (human) antagonism; 2.5% of 360,000 active; D3R cells, DiscoveRx beta-arrestin luminescence, antagonist mode; stronger effect = lower value; max response, negative = inhibition, %; in the data active = max response below about -50%; inconclusive = no clear call, values can overlap the other calls; note: % is set by controls: 0 for no effect and ±100 for the full control effect
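Cells plated overnight at 1500 cells/well, then exposed to library compounds with dopamine controls for 90 minutes at 37 degrees C. DiscoveRx reagent added for 30–60 minutes at room temperature; luminescence read, quantitative HTS format.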
D1 antag – human D1 dopamine receptor antagonism; HEK293 TREx D1 cells, calcium flux, dopamine EC80; stronger effect = lower value; activity change, negative = inhibition, % at 10 µM; 3.2% of 360,000 active; AID 504652; in the data active = activity change below about -30%; note: % is set by controls: 0 for no effect and ±100 for the full control effect
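Tetracycline-induced HEK293 T-REx cells with force-coupled D1 receptor were loaded with a no-wash calcium dye. Compound was added after a 10 s baseline and read kinetically for 180 s; EC80 dopamine was then added and calcium flux followed another 180 s.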
D1 potentiator – human D1 dopamine receptor positive modulation. P21728. HEK293 TREx D1 cells, calcium flux, dopamine EC20 potentiation. potentiation, % at 10 µM. 0.036% of 360,000 active. AID 504651; in the data active = potentiation above about 30%; note: 0% is about no effect
* hit, by the source's call. The list is not random: actives were taken first. Their share in the collection is about 6%.

What do the screens show for `CCc1ccc2c(c1)CCCN2C(=O)c1ccccc1C(=O)O`?
DRD3 agonist: -50; D1 agonist: 0; DRD3 antagonist: -68*; D1 antag: 5; D1 potentiator: -2

Results for COc1ccc(-c2coc3c(C(=O)NCC4CC4)cccc23)c(C)c1 ?
DRD3 agonist: 56*; DRD3 antagonist: 276

What do the screens show for `O=C(OCc1nnc(-c2ccc(Cl)cc2)o1)c1ccc(O)cc1`?
DRD3 agonist: -4; D1 agonist: 11; DRD3 antagonist: -3; D1 antag: -22; D1 potentiator: -6

Results for CCN(CC)CC(C)(C)C(=O)/C=C/c1ccc(/C=C/C(=O)C(C)(C)CN(CC)CC)cc1 ?
DRD3 agonist: -14; DRD3 antagonist: -64*

What do the screens show for `O=C(Nc1cccc(C(=O)N2CCCCCC2)c1)c1ccco1`?
DRD3 agonist: 7; D1 agonist: 2; DRD3 antagonist: inconclusive; D1 antag: -11; D1 potentiator: -1

What do the screens show for `CCCSC(=S)c1c(C)[nH]n(-c2ccccc2)c1=O`?
DRD3 agonist: 7; D1 agonist: 35*; DRD3 antagonist: 3; D1 antag: -11; D1 potentiator: -2

Results for CC(C)N1CCc2c(sc(NC(=O)c3cc4cc([N+](=O)[O-])ccc4s3)c2C(N)=O)C1 ?
DRD3 agonist: -2; D1 agonist: 35*; DRD3 antagonist: inconclusive; D1 antag: -14; D1 potentiator: -1

What do the screens show for `Cc1cc(C)c(-c2csc(NC(=O)/C=C/c3cccs3)n2)c(C)c1`?
DRD3 agonist: -10; D1 agonist: 2; DRD3 antagonist: -10; D1 antag: -37*; D1 potentiator: -2

Results for COc1ccc(OC)c(-c2cc(C(=O)Nc3c(C)nn(Cc4ccc(C)cc4)c3C)no2)c1 ?
DRD3 agonist: 35*; D1 agonist: 3; D1 antag: 11; D1 potentiator: -2

What do the screens show for `CCOC(=O)c1sc(NC(=O)c2cccc(S(=O)(=O)N3CCc4ccccc43)c2)c(C#N)c1C`?
DRD3 agonist: -1; D1 agonist: 20; DRD3 antagonist: 5; D1 antag: -32*; D1 potentiator: -11

Results for CC1=C(C(=O)Nc2ccccc2)C(c2cccnc2)n2nc(SCc3ccccc3F)nc2N1 (stereo unspecified) ?
DRD3 agonist: -7; D1 agonist: 11; D1 antag: -3; D1 potentiator: 1

Results for O=C(Nc1cccnc1)c1ccc(COc2ccccc2Br)cc1 ?
DRD3 agonist: -3; D1 agonist: 6; DRD3 antagonist: -25; D1 antag: -69*; D1 potentiator: -3

Results for COc1ccc(C(=O)/C=C/c2cc(OC)c(O)c(OC)c2)c(F)c1 ?
DRD3 agonist: -3; D1 agonist: 52*; DRD3 antagonist: -20; D1 antag: -5; D1 potentiator: -4

How did CCNC(=S)NS(=O)(=O)c1ccc(Cl)cc1 do in these assays?
DRD3 agonist: 7; D1 agonist: 4; DRD3 antagonist: -2; D1 antag: 21; D1 potentiator: -1

What do the screens show for `O=C(CSc1oc(-c2ccccc2)nc1S(=O)(=O)c1ccc(Br)cc1)c1ccccc1`?
DRD3 agonist: -4; D1 agonist: 4; D1 antag: -10; D1 potentiator: -1

How did COc1ccc(CCN(C)C(=O)CSc2nc3ncc(Cl)cc3[nH]2)cc1OC do in these assays?
DRD3 agonist: 12; D1 agonist: -1; DRD3 antagonist: 2; D1 antag: -67*; D1 potentiator: -1

How did CCCc1c(C(=O)N/N=C/C=C/c2ccccc2)nnn1-c1nonc1N do in these assays?
DRD3 agonist: 0; DRD3 antagonist: -18

What do the screens show for `COCCNC(=O)C(OC(=O)c1cccs1)c1ccccc1` (stereo unspecified)?
DRD3 agonist: 3; D1 agonist: 9; DRD3 antagonist: 3; D1 antag: -36*; D1 potentiator: 3

How did Cc1c(NC(=O)c2ccccc2F)cccc1-c1nc2cccnc2s1 do in these assays?
DRD3 agonist: -10; D1 agonist: -1; D1 antag: -80*; D1 potentiator: -2

Results for COc1ccc(CCN(C)C(=O)CSc2nccn2C)cc1OC ?
DRD3 agonist: 2; D1 agonist: 4; DRD3 antagonist: 3; D1 antag: 3; D1 potentiator: -2

Results for COc1ccc(NC(=S)N2CCCN(Cc3cc(C)ccc3C)C2)cc1 ?
DRD3 agonist: -9; D1 agonist: 8; DRD3 antagonist: -27; D1 antag: -10; D1 potentiator: 2

What do the screens show for `COc1cccc(-n2sc3c(c2=S)-c2cc(OC)ccc2NC3(C)C)c1`?
DRD3 agonist: -6; D1 agonist: 1; DRD3 antagonist: -69*; D1 antag: 4; D1 potentiator: 0

Results for CCCC(=O)N(c1ccc2oc(C)c(C(C)=O)c2c1)S(=O)(=O)c1ccc(C)cc1 ?
DRD3 agonist: 1; D1 agonist: 1; D1 antag: 3; D1 potentiator: -5

What do the screens show for `CCN(CC)c1ccc(/C=N/NC(=O)c2nnn(-c3nonc3N)c2CN(C)C2CCCCC2)cc1`?
DRD3 agonist: -1; DRD3 antagonist: -28

Results for OCCN1CCN(C(=S)c2ccc(Cl)cc2)CC1 ?
DRD3 agonist: -10; D1 agonist: -2; DRD3 antagonist: 6; D1 antag: 10; D1 potentiator: 3

Results for CCc1nnc(NS(=O)(=O)c2ccc(NC(=O)c3cccc(Cl)c3)cc2)s1 ?
DRD3 agonist: -18; D1 agonist: 3; DRD3 antagonist: -68*; D1 antag: 8; D1 potentiator: 11

Results for Cc1cccnc1C(NC(=O)C1CCN(CCCOc2ccc(F)cc2)CC1)c1ccccc1 (stereo unspecified) ?
DRD3 agonist: -25; DRD3 antagonist: -84*

What do the screens show for `COCCNC(=O)c1cnc2sc(N3CCCCC3)nn2c1=O`?
DRD3 agonist: 9; D1 agonist: 0; D1 antag: 2; D1 potentiator: -1

How did CC(=O)c1ccc(NC(=O)CSc2nnc3ccc(-c4ccc(F)cc4)nn23)cc1 do in these assays?
DRD3 agonist: 5; D1 agonist: -4; D1 potentiator: 2

What do the screens show for `COc1ccccc1-c1cc(C(=O)NC2CCCC2)no1`?
DRD3 agonist: -21; D1 agonist: 3; DRD3 antagonist: -25; D1 antag: -32*; D1 potentiator: -8

Results for CC(C)C[C@@H](CNCC(=O)[C@H](CC(=O)O)NC(=O)c1[nH]cnc1C(=O)N[C@H](CN)CC(C)C)NC(=O)c1nc[nH]c1C(=O)N[C@@H](C)C(=O)O ?
DRD3 agonist: 3; DRD3 antagonist: -53*

What do the screens show for `CCOc1ccc(N2C(=O)/C(=C\c3ccc(OC)c(O)c3)S(=O)(=O)C2c2cccc([N+](=O)[O-])c2)cc1` (stereo unspecified)?
DRD3 agonist: 10; D1 agonist: 2; DRD3 antagonist: -7; D1 antag: -73*; D1 potentiator: -15

What do the screens show for `COc1cc(OC)cc(C(=O)NCC(=O)OCc2ccc(Cl)c(Cl)c2)c1`?
DRD3 agonist: -2; D1 agonist: 9; DRD3 antagonist: 7; D1 antag: -10; D1 potentiator: 2

How did CCN(c1ccccc1)S(=O)(=O)c1ccc(Cl)c(C(=O)NC2CCN(Cc3ccccc3)CC2)c1 do in these assays?
DRD3 agonist: -26; DRD3 antagonist: inconclusive

Assay outcomes as filed in PubChem.
